Among the data in PubChem BioAssay AID1508600 (Functional Genomics Laboratory (NCATS/FGL), 2020) are z-score values, retold here.

About 3,700 (7%) of roughly 53,000 sequences were called active.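 The calls were made as follows: active = gene knockdowns whose robust z-score for IL-1 alpha signal is at least 2 or at most -2, so actives lie on both sides; inactive = the rest.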 Only a selection was taken, and actives are over-represented in it overall.

The experiment in a line: Components of the Cytosolic LPS Sensing Pathway: Gene Identification via Genome-wide siRNA Screen.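 Also: robust z of the log signal after scaling to non-targeting control siRNA wells of the plate.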 To be noted: RAW264.7 macrophages, IL-1a HTRF, actives lie on both sides, screened at 100 nM (by protocol), cells primed 5 h with Pam3CSK4 first. In outline: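 Read-out: IL-1a HTRF on supernatant, divided by plate negative-control median ×100, log-transformed and converted to robust z-score. Cells were RAW264.7 given 100 nM siRNA, Pam3CSK4-primed 5 hours, then LipidA-transfected 24 hour.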
On the technique in general: TR-FRET usually uses a lanthanide donor and a delayed reading to cut background.
On to “GCCAGUACUCUGCUUGUGATT against Naif1”, for which the z-score was -1.64 (inactive).

For the sequence GGAUCAACAGAGGUUGGCATT against Aldh1a7, the z-score is -2.03 (active). The figure for GCCAAAAGGAGGACAUACCTT against Mylk3 is 1.08 (inactive); for GGUUCAUCAAACUUGCUUGTT against Olfr1312 it is 0.569 (inactive); for GGCCCUUACAGAGUCUGGATT against B930095G15Rik it is 0.833 (inactive). Regarding GGGAUAAAGAUGAAGAACUTT against Tmem167b, the z-score was 1.31 (inactive). As for GCAUCAUGGUCACAAAUGGTT against Ncr1, the figure is -0.613 (inactive); as for GCUCAUUCCAGGUAUCUGATT against Fcna, -1.19 (inactive); as for GGUUUUAAGCUUGCUUAUGTT against Ucma, 0.4 (inactive). As for GGUCUACUGACUCAAAGUCTT against Mrps33, the figure is 2.2 (active). For CCACUAUUUAAUCUUACCGTT against Hoxc13, the z-score was 0.175 (inactive). The figure for GCUACAAGACUUUUACCAGTT against Tnfsf18 is -0.0821 (inactive); for GGAAGCCAAAGAGAAACAATT against Ighmbp2 it is -0.0223 (inactive). Take GGAUGUGACUCAGAUUGGGTT against Tmem171: the z-score is 0.0209 (inactive). As for GGACAAGGAGGAUUUCUUCTT against Nprl2, the figure is -0.226 (inactive). As for CGAGCUUAUCAUCAGCGACTT against Polr2f, the figure is -2.74 (active); as for GGGAAUAGCAAACUUAUCUTT against Nfil3, -0.688 (inactive); as for GGUUAUCUUCUUGACAGAATT against Nmur2, 1.42 (inactive). The figure for GGACACUAUGCAAUCACCCTT against Rnf216 is -0.481 (inactive); for GGCCCAUCACUUACUAAAGTT against Exoc3l it is 0.224 (inactive); for GGUUUAGGCAACUAAGUUGTT against Stat5a it is 0.426 (inactive). Regarding CCUAAAUUUCCAACAGUCCTT against Tmem81, the z-score is 2.05 (active).

GGCUGAGUUAUUUGUGACATT against Syt13: the z-score is -1.41 (inactive). The figure for GGAAGAAAACAUUUAGCCCTT against Mmd2 is 0.504 (inactive); for GGGCAGUCCGUUUCUUAACTT against Kptn it is 0.815 (inactive). As to GGAGGAAGAAGAGAUACCUTT against Foxh1, the z-score was -0.96 (inactive). On to GCAACUAGCGUGUGUUCCUTT against Arpc1a, for which the z-score was 2.4 (active). CCAAAAGGUUCGAGUUUCATT against Padi4: the z-score was 1.57 (inactive). The figure for CCUAGACGUGACUUAAUAUTT against Rabggtb is 2.09 (active); for GGAUUUAGCUAAGAGAGGGTT against Zmat3 it is -0.125 (inactive); for GGAUUAAUUAAUACUUGGCTT against Rps9 it is 0.986 (inactive). As for GCCUUUCAUGGAUUAACCUTT against Gsdmc, the figure is -2.03 (active).

As to GGAAUUGUCUAACAGGCUGTT against Hoxd12, the z-score is -0.025 (inactive). As for GGACGGCAGAAAGCAUUUATT against Olfr317, the figure is 0.693 (inactive); as for GGAGGAGAAAACAGGAAUUTT against H2-Eb1, -0.03 (inactive). The figure for CCCUUCUCUGAUUGUCUGATT against Lce3b is -0.452 (inactive); for GGAACAAAAACCAUUGUGATT against Gng7 it is -1.49 (inactive).

For GGACCUGUCCAUCUUCAUCTT against Scn1b, the z-score was 3.87 (active). As for UCCUUGCUGUCCUAACCAUTT against Gpr119, the figure is 1.64 (inactive); as for GGAGAAGUAAAACUCGAAGTT against Rwdd2a, 0.276 (inactive); as for GGUGUUGAGUGCACUACUGTT against Nckap5l, -2.2 (active). The figure for CCUCAUAGCCAGUCUUUUUTT against Pafah2 is -0.553 (inactive); for “GCUCAACUUACGUUCACUCTT against Vps72” it is -2.53 (active); for GGCCUUAGGAAUCAAGUUGTT against 9530053A07Rik it is 1.24 (inactive). As for GCAAUGCAAAAGAUGCCCUTT against Chchd7, the figure is 0.0804 (inactive); as for GGCCAGAAGAUUCCUAAAGTT against Gulp1, 3.38 (active); as for GGUUUUUGCUGAGUCUUGCTT against Olfr299, 0.00611 (inactive). Turning to GGCCUUGUAAAUUAUGCAUTT against Klhl23, the z-score was 0.61 (inactive). As to GGAACUCUGGAAUAAUCUGTT against St6galnac2, the z-score was 1.58 (inactive). The figure for GCUCCUGUAGACAGGUUAGTT against Serac1 is -1.39 (inactive); for CCCUGUAUAUAUUUGCUGATT against Clca3a2 it is 2.78 (active); for GGGAGAAGUGCUGUGGAUUTT against Fras1 it is 0.401 (inactive). Regarding CGAGGGUCUGAAAAAUUACTT against Ighg, the z-score was 1.28 (inactive). GCACGCUAUUGGCUAUGAGTT against BC052040: the z-score is -0.0182 (inactive).

Consider GGAAAAUGAUAGCAGACAUTT against Zfp810, for which the z-score was -1.72 (inactive). As for GGAGAAUUUGGAAAGUGAGTT against Rnf150, the figure is 0.0696 (inactive); as for GGCGGUUUUAGUGAAUAACTT against Golm1, 2.17 (active); as for CGACUAUUUGGGUGGCAAGTT against Scin, -0.103 (inactive). As for GCCCUCAGGUGGUUCUUAATT against Heatr3, the z-score is 0.443 (inactive). As for CCUAGUCUAGCUGACUUGCTT against Eppin, the figure is 1.41 (inactive).

Turning to GGUGUACAUGGACAUCAAGTT against Ppie, the z-score was 0.0171 (inactive).

For AGGUCAAUAAAGAGUGUGATT against Fam25c, the z-score was -1.66 (inactive). The figure for GGAGAAAUUCAAAAGGAAUTT against Ms4a6d is -0.764 (inactive); for GGAUGUUUUAACUUGGAAATT against Sema5a it is 2.25 (active). CCUAUGUCAUCAUUGGAGUTT against Tmem45a2: the z-score was -0.613 (inactive).

GUUUUAGGCAACCUUGGGUTT against Olfr1038-ps: the z-score was -0.14 (inactive). The figure for GGAAUAGAAGCACUGUGUGTT against Brs3 is -1.35 (inactive); for GCAACCAUUCUGGUAUUACTT against Zfp108 it is 0.904 (inactive); for GGGUCUGCCGUCAUCCAUATT against Acp6 it is -0.563 (inactive).

For the sequence GGCCUAUAGGUUGGGCUCUTT against Tonsl, the z-score was -2.57 (active).

In the case of CCAGCUGUGUAACACUACCTT against Gfi1, the z-score is 1.08 (inactive). The figure for GGCAUUAUCGUGGUUGGCATT against Ntpcr is -1.97 (inactive); for CCGUAUGUAACCAUCAAAGTT against Ncf1 it is 0.281 (inactive); for GGAGCAAGAUGAAGAAGAGTT against Ticam2 it is -2.26 (active). As for GGAGUUGCAUCACUUGCUCTT against BC016579, the figure is 0.441 (inactive); as for GCACCUGAGCUUUCGAAUATT against Fam3a, -0.373 (inactive); as for GCUUAUGUUUCUGCCACUCTT against Olfr1136, 0.124 (inactive).

Consider GAAGACCAAGCUUUGUACUTT against Olfr339, for which the z-score was 2.28 (active). Turning to GGCAGAAGCCGUUAGAGAUTT against Cep295nl, the z-score was 0.35 (inactive). The figure for GGAUCAGACUGUACGAGAGTT against Crygd is -1.11 (inactive). The figure for GGAGAUGAUUUCCUACUUCTT against Rasgrp2 is 3.47 (active); for CGACGAAGAUAUUUACAGUTT against Vav1 it is 0.504 (inactive).

For the sequence GGAGAUUCUGUAGGUUAUUTT against Lrat, the z-score was 0.0632 (inactive). As for CCUGUCUUUAGUGGACUUUTT against Olfr1453, the figure is 0.22 (inactive); as for GGGAAUAGUUUAUAUGGACTT against Ccl20, 0.315 (inactive). As for CCAGUGCAGGACCUCAUUUTT against Sod1, the figure is -2.06 (active); as for GCACCAUUUGAGUUUUUCUTT against Vmn1r8, -0.578 (inactive); as for GGUGUUUUAUACACUCUGUTT against Mgme1, -1.85 (inactive).

In the case of CCUUGGAUGUAUUCAUAUATT against Prkar2a, the z-score is 0.255 (inactive). CGACUUCACCUUAUUCCUGTT against Nle1: the z-score was 0.811 (inactive).

For GGUUCUUGGAUAAAUCAAGTT against Mrpl40, the z-score was 2.41 (active).

In the case of GGCUCGGUAUCGUUUUUCATT against Arl3, the z-score is 0.841 (inactive). As for GCAUCGUCUAUAUUUUUGGTT against Timm50, the figure is -1.56 (inactive); as for GGCCCUCACAAUGAAUAUGTT against Efs, -0.115 (inactive); as for GGAUGAUUCUGGGUUACAGTT against Pwwp3a, -2.26 (active). The figure for GGCAAAAUAUUGCACAGCGTT against Tsga10 is -0.474 (inactive); for CCAGAUGGGAUACCUCUACTT against Tmed6 it is 0.303 (inactive); for GGCAGGCAGAAGGCUUUUUTT against Olfr228 it is 1.07 (inactive). For the sequence GGGAAGAUCUUCAGGAAAATT against Cbr3, the z-score is 1.1 (inactive).

GGAAUCAGGAAUGCUACUUTT against Tsr1: the z-score was 0.216 (inactive).

In the case of GCAGUACUAAGGAAGAUAUTT against Nudcd1, the z-score was -0.842 (inactive). Turning to GGUGGUCACCAAGAAGUUUTT against Prps2, the z-score was 2.52 (active).

Regarding GGCAAUACGUGAAGAAAAATT against Baz1a, the z-score was -0.493 (inactive). As for GGUGGAAUGAAAGAACAAGTT against Klhl13, the z-score was 1.74 (inactive). As to GGAGUACGACUACUACGGUTT against Sfrp5, the z-score is 0.83 (inactive). As for GGGUAACAGUGGUGAACCUTT against Col1a1, the figure is 2.08 (active); as for GGUUGACUCUACAAAAUACTT against Muc5b, -0.656 (inactive); as for GCAGAUCAUUCCCGUGUUGTT against P2ry14, 0.565 (inactive).
